Laboratory results as given in PubChem BioAssay (Tox21).
Records with an inconclusive call do not appear. Active and inactive are the calls of the source. Unless noted, calls come from the whole dose curve; as a rule, active = well fitted curve in the direction sought with a large enough effect in the repeat runs; inconclusive = weak or mixed curves; inactive = no such curve, though single readings can be large; an effect the other way counts as inactive or inconclusive.

Legend:
[1] = qHTS assay to identify small molecule agonists of the TGF-beta/Smad signaling pathway - cell viability counter screen (AID 1346829); note: top concentration of the series differs between compounds; nearly all actives have a fitted effect of over 45% in size
Method in brief: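 HEK 293T SBE-bla line, 5 hr compound exposure at 37 C, multiplexed CellTiter-Glo viability read by luminescence.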

[2] = qHTS assay to identify small molecule agonists of the TGF-beta/Smad signaling pathway (AID 1346859; active = well fitted activation curve with a large enough effect in the signal ratio in the repeat runs, not every such curve was filed as active; the % refers to the signal ratio; note: series mostly up to about 77 µM)
Method in brief: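 Stable Smad binding element-beta-lactamase HEK 293T cells; 5 hr compound exposure at 37 C under 5% CO2; 2 hr room-temperature substrate step; fluorescence excited at 405 nm, collected at 460 nm and 530 nm.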

[3] = biological target: Thyrotropin-releasing hormone receptor (Homo sapiens) (UniProt P34981); assay: qHTS assay to identify small molecule antagonists of the thyrotropin-releasing hormone receptor (TRHR) signaling pathway (AID 1346877; active = well fitted inhibition curve with a large enough effect in the repeat runs, not every such curve was filed as active; note: series mostly up to about 51 µM)
Thyrotropin-releasing hormone receptor (Homo sapiens), sequence (P34981 whole entry, looked up): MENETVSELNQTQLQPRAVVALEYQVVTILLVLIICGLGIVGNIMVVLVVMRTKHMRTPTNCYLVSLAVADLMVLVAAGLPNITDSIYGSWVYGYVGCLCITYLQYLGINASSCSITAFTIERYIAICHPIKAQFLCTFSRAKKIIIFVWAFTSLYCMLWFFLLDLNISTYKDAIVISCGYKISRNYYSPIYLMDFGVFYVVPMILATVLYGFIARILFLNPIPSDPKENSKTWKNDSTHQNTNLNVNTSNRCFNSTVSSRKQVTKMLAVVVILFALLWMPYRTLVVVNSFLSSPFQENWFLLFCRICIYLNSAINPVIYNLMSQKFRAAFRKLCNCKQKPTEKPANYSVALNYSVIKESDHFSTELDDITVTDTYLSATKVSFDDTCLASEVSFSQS
Method in brief: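 Kinetic fluorescence (3 min, 1 s resolution) following stimulation with TRH at 1 nM final; HEK293 cells bearing human TRHR; 5 min compound preincubation at RT; concentration-response over 15 points, triplicates.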

[4] = biological target: Thyrotropin-releasing hormone receptor (Homo sapiens) (UniProt P34981); assay: qHTS assay to identify small molecule agonists of the thyrotropin-releasing hormone receptor (TRHR) signaling pathway (AID 1346891; calls by dose curve; note: potency is the fitted concentration of half-maximal effect;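 for activation: HEK293 cells expressing TRHR with calcium dye readout; series mostly up to about 58 µM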)
Method in brief: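 In 1536-format, 1500 TRHR-Hek293 cells per well grew 18 h, took up calcium dye for 2 h at 37 °C, received compound, and were read kinetically; 15-point titrations, triplicates.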

[5] = Human pregnane X receptor (PXR) small molecule agonists, qHTS cell viability counter screen (AID 1346977); note: nearly all actives have a fitted effect of over 50% in size
Method in brief: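 Readout is CellTiter-Fluor fluorescence from PXR-Luc HepG2 cells. Plated cells rested 5hr, then were treated with compounds for 24hr at 37C and 5% CO2, with reagent present during the last hour.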

[6] = Caspase-3/7 induction in CHO-K1 cells by small molecules, qHTS cell viability counter screen (AID 1346979); note: nearly all actives have a fitted effect of over 35% in size
Method in brief: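 To flag cytotoxic compounds, treated CHO-K1 wild-type cells were given CellTiter-Fluor at 16hr and read fluorescently after 1hr at 37C; the caspase-3/7 luminescence was measured in these same wells.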

[7] = biological target: Nuclear receptor subfamily 1 group I member 2 (Homo sapiens) (UniProt O75469); assay: Human pregnane X receptor (PXR) small molecule agonists, qHTS assay (AID 1346982); note: nearly all actives have a fitted effect of over 35% in size
Nuclear receptor subfamily 1 group I member 2 (Homo sapiens), sequence (O75469 whole entry, looked up): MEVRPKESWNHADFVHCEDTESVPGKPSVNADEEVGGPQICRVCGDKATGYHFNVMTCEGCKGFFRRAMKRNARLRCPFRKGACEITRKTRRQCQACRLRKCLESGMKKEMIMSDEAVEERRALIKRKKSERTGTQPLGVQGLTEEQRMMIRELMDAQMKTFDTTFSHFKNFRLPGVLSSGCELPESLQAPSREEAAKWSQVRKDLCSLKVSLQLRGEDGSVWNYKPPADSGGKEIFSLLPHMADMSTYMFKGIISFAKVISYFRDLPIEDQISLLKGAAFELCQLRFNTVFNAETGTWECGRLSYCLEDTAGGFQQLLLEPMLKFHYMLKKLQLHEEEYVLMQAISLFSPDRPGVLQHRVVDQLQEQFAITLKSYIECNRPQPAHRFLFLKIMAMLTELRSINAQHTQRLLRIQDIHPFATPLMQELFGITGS
Method in brief: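 Reporter HepG2 cells expressing PXR-Luc are cultured in charcoal-stripped FBS (5%), treated with compounds for 24 hr at 37 C, and assayed by ONE-Glo luminescence after 30 min at room temperature.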

[8] = biological target: Cytochrome P450 2C19 (Homo sapiens) (UniProt P33261); assay: Cytochrome P450 Family 2 Subfamily C Member 19 (CYP2C19) small molecule antagonists: luciferase reporter qHTS assay (AID 1671197); note: nearly all actives have a fitted effect of over 65% in size; note: potency is the fitted concentration of half-maximal effect; for activity change, negative = inhibition: series mostly up to about 120 µM
Cytochrome P450 2C19 (Homo sapiens), sequence (P33261 whole entry, looked up): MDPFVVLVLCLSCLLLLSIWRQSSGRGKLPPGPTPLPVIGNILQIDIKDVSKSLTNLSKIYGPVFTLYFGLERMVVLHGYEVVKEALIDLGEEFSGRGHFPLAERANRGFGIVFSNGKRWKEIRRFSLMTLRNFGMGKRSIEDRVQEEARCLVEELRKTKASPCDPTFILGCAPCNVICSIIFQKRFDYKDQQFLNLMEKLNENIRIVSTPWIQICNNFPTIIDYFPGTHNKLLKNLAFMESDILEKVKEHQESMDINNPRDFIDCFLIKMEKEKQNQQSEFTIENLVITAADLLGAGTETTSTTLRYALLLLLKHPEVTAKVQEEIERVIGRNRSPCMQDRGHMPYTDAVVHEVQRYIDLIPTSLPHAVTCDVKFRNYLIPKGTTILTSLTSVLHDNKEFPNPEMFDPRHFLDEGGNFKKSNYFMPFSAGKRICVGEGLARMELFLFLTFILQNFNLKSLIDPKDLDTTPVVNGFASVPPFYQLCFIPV
Method in brief: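 First, compounds are pinned into enzyme-substrate mix and held 10 min at room temperature. Second, NADPH regeneration solution is added and plates incubate 1 h at 37C. Third, detection reagent is added and luminescence read after 20 min.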

[9] = biological target: Cytochrome P450 1A2 (Homo sapiens) (UniProt P05177); assay: Cytochrome P450 Family 1 Subfamily A Member 2 (CYP1A2) small molecule antagonists: luciferase reporter qHTS assay (AID 1671199); note: nearly all actives have a fitted effect of over 50% in size; note: potency is the fitted concentration of half-maximal effect; for activity change, negative = inhibition: series mostly up to about 120 µM
Cytochrome P450 1A2 (Homo sapiens), sequence (P05177 whole entry, looked up): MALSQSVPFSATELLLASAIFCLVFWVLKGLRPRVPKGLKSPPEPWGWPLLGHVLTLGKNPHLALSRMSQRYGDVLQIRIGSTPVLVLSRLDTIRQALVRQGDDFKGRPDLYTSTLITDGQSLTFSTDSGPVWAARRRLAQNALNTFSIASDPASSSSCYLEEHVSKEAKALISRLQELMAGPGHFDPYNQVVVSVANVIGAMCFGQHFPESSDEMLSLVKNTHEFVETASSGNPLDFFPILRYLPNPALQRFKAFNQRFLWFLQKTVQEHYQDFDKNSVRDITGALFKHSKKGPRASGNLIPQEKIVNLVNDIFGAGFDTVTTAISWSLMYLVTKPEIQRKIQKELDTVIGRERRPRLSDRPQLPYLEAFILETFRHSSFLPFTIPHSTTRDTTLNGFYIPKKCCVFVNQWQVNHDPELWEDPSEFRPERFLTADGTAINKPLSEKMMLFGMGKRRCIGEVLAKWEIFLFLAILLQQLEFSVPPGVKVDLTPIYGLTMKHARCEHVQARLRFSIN
Method in brief: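 Steps: enzyme-substrate mix dispensed; test compounds and furafylline control pinned in; 10 min room temperature; NADPH regeneration solution added, 1 h; reaction stopped with luciferin detection reagent; luminescence read after 20 min.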

[10] = biological target: Voltage-gated inwardly rectifying potassium channel KCNH2 (Homo sapiens) (UniProt Q12809); assay: Human Ether-a-go-go-Related Gene (hERG) channel small molecule antagonists: fluorescence cell-based qHTS assay (AID 1671200);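 note: hERG-expressing U2OS cells given a thallium stimulus after FluxOR II dye loading; series mostly up to about 77 µM; nearly all actives have a fitted effect of over 50% in size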
Voltage-gated inwardly rectifying potassium channel KCNH2 (Homo sapiens), sequence (Q12809 whole entry, looked up): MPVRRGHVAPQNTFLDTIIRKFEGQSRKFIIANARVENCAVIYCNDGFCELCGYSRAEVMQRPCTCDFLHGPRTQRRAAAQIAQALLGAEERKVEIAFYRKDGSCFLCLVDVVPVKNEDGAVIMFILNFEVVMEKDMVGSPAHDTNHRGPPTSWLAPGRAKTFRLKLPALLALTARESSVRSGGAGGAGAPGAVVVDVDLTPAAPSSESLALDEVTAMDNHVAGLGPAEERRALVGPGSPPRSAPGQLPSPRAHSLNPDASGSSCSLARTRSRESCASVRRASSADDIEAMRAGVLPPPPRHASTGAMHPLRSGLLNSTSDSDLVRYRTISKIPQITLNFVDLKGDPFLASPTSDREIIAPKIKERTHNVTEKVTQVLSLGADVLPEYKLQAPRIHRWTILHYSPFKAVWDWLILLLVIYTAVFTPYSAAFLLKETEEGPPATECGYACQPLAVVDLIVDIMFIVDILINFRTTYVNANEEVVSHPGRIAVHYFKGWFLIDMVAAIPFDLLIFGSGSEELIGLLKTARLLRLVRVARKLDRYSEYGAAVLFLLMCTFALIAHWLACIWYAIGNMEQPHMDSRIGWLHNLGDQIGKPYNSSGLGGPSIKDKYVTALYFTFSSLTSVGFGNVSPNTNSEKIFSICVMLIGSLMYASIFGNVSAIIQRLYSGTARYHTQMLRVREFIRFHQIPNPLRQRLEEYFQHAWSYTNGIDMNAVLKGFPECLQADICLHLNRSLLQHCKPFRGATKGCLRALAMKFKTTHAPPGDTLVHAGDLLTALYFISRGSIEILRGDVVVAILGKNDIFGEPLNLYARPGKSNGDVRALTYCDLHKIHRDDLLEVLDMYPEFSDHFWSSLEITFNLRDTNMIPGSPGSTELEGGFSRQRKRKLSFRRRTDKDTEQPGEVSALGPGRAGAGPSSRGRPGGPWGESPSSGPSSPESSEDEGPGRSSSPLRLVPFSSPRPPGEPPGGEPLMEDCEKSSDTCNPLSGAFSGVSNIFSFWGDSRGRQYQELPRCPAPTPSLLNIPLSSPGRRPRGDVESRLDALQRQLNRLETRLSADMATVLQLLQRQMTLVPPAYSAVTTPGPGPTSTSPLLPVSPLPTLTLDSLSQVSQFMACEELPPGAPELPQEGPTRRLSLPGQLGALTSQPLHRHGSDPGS
Method in brief: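 Measured: Tl+ flux via fluorescence (480/540 nm) in hERG-expressing U2OS cells after 1 h dye loading at room temperature.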

[11] = biological target: Cytochrome P450 3A4 (Homo sapiens) (UniProt P08684); assay: Cytochrome P450 Family 3 Subfamily A Member 4 (CYP3A4) small molecule antagonists: luciferase reporter qHTS assay (AID 1671201); note: nearly all actives have a fitted effect of over 50% in size; note: potency is the fitted concentration of half-maximal effect; for activity change, negative = inhibition: series mostly up to about 120 µM
Cytochrome P450 3A4 (Homo sapiens), sequence (P08684 whole entry, looked up): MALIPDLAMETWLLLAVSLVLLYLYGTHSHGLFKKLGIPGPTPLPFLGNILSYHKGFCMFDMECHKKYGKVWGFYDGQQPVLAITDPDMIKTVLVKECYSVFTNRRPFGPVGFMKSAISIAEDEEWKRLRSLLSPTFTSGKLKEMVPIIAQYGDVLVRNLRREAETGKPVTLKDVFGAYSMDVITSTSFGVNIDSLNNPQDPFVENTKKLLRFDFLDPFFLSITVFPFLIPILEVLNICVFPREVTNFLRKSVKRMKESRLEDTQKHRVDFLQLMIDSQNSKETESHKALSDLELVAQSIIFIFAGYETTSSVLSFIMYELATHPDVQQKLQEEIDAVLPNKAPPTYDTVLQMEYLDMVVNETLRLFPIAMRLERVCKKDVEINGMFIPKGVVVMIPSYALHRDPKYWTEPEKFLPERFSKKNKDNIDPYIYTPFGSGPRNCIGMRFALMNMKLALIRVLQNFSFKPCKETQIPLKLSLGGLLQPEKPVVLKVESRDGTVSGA
Method in brief: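 Setup: enzyme-substrate mix, compound pin transfer, 10 min RT. Reaction: NADPH regeneration solution, 1 h RT. Readout: detection reagent stops turnover, luminescence measured after 20 min, expressed in relative luminescence units.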

[12] = Caspase-3/7 induction in HepG2 cells by small molecules, qHTS assay (AID 1346978); note: nearly all actives have a fitted effect of over 15% in size
Method in brief: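 Wild-type HepG2 cells, 2,000/well, settled 5 hr at 37 C and 5% CO2, then compound-treated for 17 hr; caspase-3/7 activity read by luminescent Caspase-Glo 3/7 after 30 min at room temperature.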

[13] = Caspase-3/7 induction in HepG2 cells by small molecules, qHTS cell viability counter screen (AID 1346981); note: series mostly up to about 92 µM; nearly all actives have a fitted effect of over 30% in size
Method in brief: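 In this quantitative HTS counter screen, compounds delivered in DMSO were left on unmodified HepG2 cells for 16 hr at 37 C. Viability was then determined fluorometrically with CellTiter-Fluor, in parallel with caspase-3/7 induction in the same wells.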

[14] = biological target: Cytochrome P450 2D6 (Homo sapiens) (UniProt P10635); assay: Cytochrome P450 Family 2 Subfamily D Member 6 (CYP2D6) small molecule antagonists: luciferase reporter qHTS assay (AID 1671196); note: nearly all actives have a fitted effect of over 50% in size; note: potency is the fitted concentration of half-maximal effect; for activity change, negative = inhibition: series mostly up to about 120 µM
Cytochrome P450 2D6 (Homo sapiens), sequence (P10635 whole entry, looked up): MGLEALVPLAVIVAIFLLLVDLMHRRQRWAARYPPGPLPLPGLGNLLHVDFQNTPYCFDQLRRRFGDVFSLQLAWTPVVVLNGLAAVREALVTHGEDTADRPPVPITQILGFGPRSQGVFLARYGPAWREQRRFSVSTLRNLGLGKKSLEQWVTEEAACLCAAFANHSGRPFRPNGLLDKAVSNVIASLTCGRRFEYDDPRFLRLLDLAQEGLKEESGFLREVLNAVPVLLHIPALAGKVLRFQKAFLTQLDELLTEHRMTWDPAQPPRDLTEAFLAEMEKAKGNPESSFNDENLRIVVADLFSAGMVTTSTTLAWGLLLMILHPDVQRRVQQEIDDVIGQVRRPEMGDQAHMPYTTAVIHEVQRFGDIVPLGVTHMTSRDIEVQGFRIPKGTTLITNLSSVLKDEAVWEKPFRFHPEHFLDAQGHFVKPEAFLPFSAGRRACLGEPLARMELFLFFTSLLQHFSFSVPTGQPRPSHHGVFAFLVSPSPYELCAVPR
Method in brief: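 Test chemicals meet CYP2D6 plus proluciferin substrate (10 min, RT); NADPH regenerating solution then drives turnover for 1 h. Detection reagent halts the reaction; luminescence measured after 20 min.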

[15] = biological target: Cytochrome P450 2C9 (Homo sapiens) (UniProt P11712); assay: Cytochrome P450 Family 2 Subfamily C Member 9 (CYP2C9) small molecule antagonists: luciferase reporter qHTS assay (AID 1671198); note: nearly all actives have a fitted effect of over 50% in size; note: potency is the fitted concentration of half-maximal effect; for activity change, negative = inhibition: series mostly up to about 120 µM
Cytochrome P450 2C9 (Homo sapiens), sequence (P11712 whole entry, looked up): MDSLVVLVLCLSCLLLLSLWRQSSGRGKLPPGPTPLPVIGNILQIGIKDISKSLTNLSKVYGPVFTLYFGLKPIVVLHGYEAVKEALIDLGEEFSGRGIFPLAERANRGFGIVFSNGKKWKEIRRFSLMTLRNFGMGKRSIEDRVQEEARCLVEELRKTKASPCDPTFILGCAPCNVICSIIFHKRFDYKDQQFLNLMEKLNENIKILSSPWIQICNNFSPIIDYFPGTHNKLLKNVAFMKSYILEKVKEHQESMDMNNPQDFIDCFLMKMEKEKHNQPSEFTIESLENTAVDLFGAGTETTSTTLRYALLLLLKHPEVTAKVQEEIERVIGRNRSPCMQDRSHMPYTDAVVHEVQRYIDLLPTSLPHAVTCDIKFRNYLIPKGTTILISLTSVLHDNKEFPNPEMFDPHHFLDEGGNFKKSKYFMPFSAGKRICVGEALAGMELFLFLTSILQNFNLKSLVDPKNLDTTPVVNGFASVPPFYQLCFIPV
Method in brief: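 P450-Glo proluciferin substrate with CYP2C9 enzyme; 10 min RT preincubation, then NADPH regeneration 1 h at 37C; luciferin detection reagent 20 min RT, luminescence in relative luminescence units.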

[16] = Caspase-3/7 induction in CHO-K1 cells by small molecules, qHTS assay (AID 1346980); note: nearly all actives have a fitted effect of over 15% in size
Method in brief: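 Wild-type CHO-K1 cells exposed to compounds for 17hr at 37 C, 5% CO2. Caspase-3/7 activity then measured by Caspase-Glo 3/7 luminescence after 30min at room temperature.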

[17] = biological target: Nuclear receptor subfamily 1 group I member 2 (Rattus norvegicus) (UniProt Q9R1A7); assay: Rat pregnane X receptor (rPXR) activation by small molecules, qHTS assay (AID 1346983); conditions: rPXR luciferase reporter cells, One-Glo luminescence, 24 h; max activation: hits give high values; note: nearly all actives have a fitted effect of over 20% in size
Nuclear receptor subfamily 1 group I member 2 (Rattus norvegicus), sequence (Q9R1A7 whole entry, looked up): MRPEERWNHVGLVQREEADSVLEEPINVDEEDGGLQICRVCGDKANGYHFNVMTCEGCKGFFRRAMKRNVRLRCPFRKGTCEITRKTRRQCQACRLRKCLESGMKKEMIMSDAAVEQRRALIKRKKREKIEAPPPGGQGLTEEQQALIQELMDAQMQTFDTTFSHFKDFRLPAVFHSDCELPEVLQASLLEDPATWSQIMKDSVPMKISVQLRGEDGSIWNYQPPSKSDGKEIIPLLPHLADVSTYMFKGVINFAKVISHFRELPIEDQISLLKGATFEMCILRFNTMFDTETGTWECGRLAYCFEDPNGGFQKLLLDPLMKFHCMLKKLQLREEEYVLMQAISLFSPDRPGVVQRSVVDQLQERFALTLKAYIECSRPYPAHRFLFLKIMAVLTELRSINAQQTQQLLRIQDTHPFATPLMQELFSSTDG
Method in brief: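 Cell-based rPXR activation assay: rPXR cells, 2,000 per well, rested 5hr at 37 C, then exposed to compounds in DMSO for 24 hr at 37 C. Luciferase activity read by One-Glo luminescence after 30 min at room temperature.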

[18] = biological target: Nuclear receptor subfamily 1 group I member 2 (Homo sapiens) (UniProt O75469); assay: CYP3A4 induction through human pregnane X receptor (PXR) by small molecules, qHTS assay (AID 1346984); note: nearly all actives have a fitted effect of over 40% in size
Method in brief: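 Induction measured in HepG2-based DPX-2 cells co-expressing human PXR and a CYP3A4 promoter-driven luciferase. After a 24-hour compound exposure, cells received CYP3A4 luciferin substrate at 3uM final for 3 hours, and light output was then recorded.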

[19] = biological target: Nuclear receptor subfamily 1 group I member 2 (Homo sapiens) (UniProt O75469); assay: Human pregnane X receptor (PXR) activation by small molecules, qHTS assay (AID 1346985); note: nearly all actives have a fitted effect of over 40% in size
Method in brief: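 DPX-2 cells (HepG2 co-transfected with a PXR response element and a CYP3A4-promoter luciferase construct) were seeded at 2,000 per well, rested 5 hr at 37C, then exposed to DMSO-dissolved compounds for 24 hr. Activation was read as luciferase luminescence.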
% is set by controls: 0 for no effect and ±100 for the full control effect.

CCN(CC)CC
inactive: outcome [1] | outcome [2] | outcome [3] | Potency [4] | outcome [5] | Potency [6] | Potency [7] | Potency [9] | Potency [10] | Potency [11]
active: Potency [8] 59.4 µM

CSC(=O)c1cccc2nnsc12
inactive: outcome [1] | outcome [2] | outcome [3] | Potency [4] | outcome [12] | Potency [6] | outcome [13] | Potency [7] | Potency [10] | Potency [11]
active: Potency [14] 35.6 µM | Potency [8] 12.6 µM | Potency [15] 7.96 µM | Potency [9] 0.71 µM

O=C(O)Cc1ccccc1Oc1ccc(Cl)cc1Cl
inactive: outcome [1] | outcome [2] | outcome [3] | outcome [5] | outcome [12] | Potency [6] | outcome [16] | outcome [13] | Potency [7] | Potency [8] | Potency [10] | Potency [11]
active: Potency [15] 38.9 µM

C=CC(C)(CCC=C(C)C)OC(=O)C(C)C (centres undefined)
inactive: outcome [1] | outcome [2] | outcome [3] | Potency [4] | outcome [12] | Potency [6] | outcome [16] | outcome [13] | Potency [7] | Potency [14] | Potency [9] | Potency [10]
active: Potency [8] 71 µM | Potency [15] 39.9 µM | Potency [11] 63.3 µM

CN(C)CCC[C@@]1(c2ccc(F)cc2)OCc2cc(C#N)ccc21
inactive: outcome [1] | outcome [2] | outcome [3] | Potency [4] | Potency [6] | outcome [16] | Potency [7] | max activation [17] -1.39% | outcome [18] | outcome [19] | Potency [8] | Potency [15] | Potency [9] | Potency [11]

Cc1ccc(O)c(C(=O)c2ccccc2)c1
inactive: outcome [1] | outcome [2] | outcome [3] | Potency [4] | Potency [6] | outcome [16] | outcome [13]
active: Potency [8] 1.01 µM | Potency [15] 5.69 µM | Potency [9] 1.43 µM | Potency [11] 32 µM

O=S(=O)(O)c1ccc(Cl)cc1
active: Potency [8] 55.3 µM
inactive: outcome [1] | outcome [2] | outcome [3] | outcome [5] | outcome [12] | Potency [6] | outcome [16] | outcome [13] | Potency [7] | Potency [15] | Potency [10] | Potency [11]

NNC(=O)CCCCC(=O)NN
active: Potency [9] 31.7 µM | Potency [11] 11.2 µM
inactive: outcome [1] | outcome [2] | outcome [3] | Potency [4] | outcome [5] | Potency [6] | outcome [16] | outcome [13] | Potency [7] | Potency [10]

CN(C)CCCN(C)C
inactive: activity change, negative = cytotoxicity [1] 0.619% [at 6.97 µM] | activation [2] -1.23% [at 6.97 µM] | activation [4] -0.372% [at 5.23 µM] | activity change, negative = cytotoxicity [5] 11.9% [at 8.39 µM] | caspase activation [12] 0.348% [at 8.39 µM] | activity change, negative = cytotoxicity [6] 2.18% [at 8.39 µM] | caspase-3/7 activation [16] 1.46% [at 8.39 µM] | activation [7] 5.88% [at 8.39 µM] | activity change, negative = inhibition [14] -7.64% [at 10.5 µM] | activity change, negative = inhibition [8] -19.3% [at 10.5 µM] | activity change, negative = inhibition [15] -13.3% [at 10.5 µM] | activity change, negative = inhibition [10] 0.578% [at 6.97 µM] | activity change, negative = inhibition [11] 12.7% [at 10.5 µM]

CC(C)C[P+](C)(CC(C)C)CC(C)C
inactive: outcome [1] | outcome [2] | outcome [3] | outcome [5] | outcome [12] | Potency [6] | outcome [16] | outcome [13] | Potency [7] | Potency [15] | Potency [10]

N=C(N)N
inactive: outcome [1] | outcome [2] | outcome [3] | outcome [5] | outcome [12] | Potency [6] | outcome [13] | Potency [7] | Potency [14] | Potency [8] | Potency [9] | Potency [10] | Potency [11]

CCCCCCCCCCCCCCBr
inactive: outcome [1] | outcome [2] | outcome [3] | outcome [12] | Potency [6] | outcome [16] | Potency [7] | Potency [14] | Potency [8] | Potency [15] | Potency [9] | Potency [10] | Potency [11]

CCCCCCC(=O)c1ccccc1
active: Potency [9] 50.2 µM
inactive: outcome [1] | outcome [2] | outcome [3] | outcome [5] | Potency [6] | outcome [16] | outcome [13] | Potency [7] | Potency [8] | Potency [15] | Potency [10] | Potency [11]

C=CC(=O)OCC[N+](C)(C)C
inactive: outcome [1] | outcome [2] | outcome [5] | outcome [12] | Potency [6] | outcome [16] | outcome [13] | Potency [7] | Potency [8] | Potency [15] | Potency [10] | Potency [11]
active: Potency [4] 1.56 µM
